From PubChem BioAssay (NCATS)
Results filed as inconclusive are left out. Activity calls are given as the source filed them. Calls come from the whole dose curve; as a rule, active = well fitted inhibition curve with a large enough effect; inconclusive = small, poorly fitted or top-dose-only effect; inactive = flat fitted curve, though single readings scatter.

Key:
[1] = qHTS profiling for inhibitors of Plasmodium falciparum proliferation (AID 504749); note: nearly all actives have a fitted effect of over 60% in size;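 for activity, negative = inhibition: 0% = DMSO vehicle and full inhibition = artemisinin control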; details: P. falciparum in erythrocytes, SYBR Green DNA, 72 h
Procedure, shortened: (§1)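 P. falciparum-infected erythrocytes (0.3% parasitemia, 2.5% hematocrit) incubated with compound 72 h at 37 C, 5% CO2. Parasite DNA detected by SYBR Green after lysis, overnight at room temperature; normalised to 0.29 uM artemisinin and DMSO.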

3D7 = experiment: as above; details: P. falciparum in erythrocytes, SYBR Green DNA, 72 h; series mostly up to 28.7 µM
Procedure, shortened: as §1

AA1029 = experiment: as above; details: P. falciparum in erythrocytes, SYBR Green DNA, 72 h; series mostly up to 28.7 µM
Procedure, shortened: as §1

AS120 = experiment: as above; details: P. falciparum in erythrocytes, SYBR Green DNA, 72 h; series mostly up to 28.7 µM
Procedure, shortened: as §1

7G8 = experiment: as above; details: P. falciparum in erythrocytes, SYBR Green DNA, 72 h; series mostly up to 28.7 µM
Procedure, shortened: as §1

[2] = at 28.7 µM (top of the series), parasite line A
[3] = at 28.7 µM (top of the series), parasite line B
[4] = at 12.8 µM (top of the series), parasite line A
[5] = at 12.8 µM (top of the series), parasite line B
Potency is the fitted concentration of half-maximal effect.

CCN1CCN(c2cc3c(cc2F)c(=O)c(C(=O)O)cn3C2CC2)CC1
inactive: activity, negative = inhibition [1, 2] -8.55% | activity, negative = inhibition [1, 3] -3.41% | Potency (3D7) | Potency (AA1029) | Potency (AS120)

CCCCN1CCCC1C(=O)Nc1c(C)cc(C)cc1C (configuration not stated)
inactive: activity, negative = inhibition [1, 2] -15.8% | activity, negative = inhibition [1, 3] -3.59% | Potency (3D7) | Potency (AA1029) | Potency (AS120)

CCCCCCCCCCCCCCCCOP(=O)([O-])OCC[N+](C)(C)C
inactive: activity, negative = inhibition [1, 2] -1.43% | activity, negative = inhibition [1, 3] 12.3% | Potency (3D7) | Potency (AA1029) | Potency (AS120)

CC(=O)c1ccc2c(c1)N(CCCN1CCC(CCO)CC1)c1ccccc1S2
inactive: activity, negative = inhibition [1, 4] -2.26% | activity, negative = inhibition [1, 5] 0.0996% | Potency (3D7) | Potency (AA1029) | Potency (AS120)

CC[N+](CC)(CCNC(=O)C(=O)NCC[N+](CC)(CC)Cc1ccccc1Cl)Cc1ccccc1Cl
active: Potency ([1]; parasite line A) 1.12 µM | Potency ([1]; parasite line B) 0.794 µM | Potency (7G8) 7.94 µM | Potency (AA1029) 2.82 µM | Potency (AS120) 1 µM

O=C(N/N=C/c1ccccc1O)c1ccncc1
active: Potency ([1]; parasite line A) 6.31 µM | Potency ([1]; parasite line B) 11.2 µM | Potency (7G8) 8.91 µM | Potency (AA1029) 11.2 µM | Potency (AS120) 4.47 µM

c1ccc(OCc2ccc(CCCN3CCOCC3)cc2)cc1
inactive: activity, negative = inhibition [1, 2] 3.42% | activity, negative = inhibition [1, 3] 8.4% | Potency (3D7) | Potency (AA1029) | Potency (AS120)

O=C(Nc1ccc(Cl)c(Cl)c1)C1CC1
inactive: activity, negative = inhibition [1, 2] -11.1% | activity, negative = inhibition [1, 3] -1.73% | Potency (3D7) | Potency (7G8) | Potency (AA1029) | Potency (AS120)

CCCCOc1cc(C(=O)NCCN(CC)CC)c2ccccc2n1
inactive: activity, negative = inhibition [1, 4] 7.49% | activity, negative = inhibition [1, 5] 7.29% | Potency (3D7) | Potency (AA1029) | Potency (AS120)

NC(=O)C(=O)N/N=C/c1ccc([N+](=O)[O-])o1
inactive: activity, negative = inhibition [1, 2] -26.1% | activity, negative = inhibition [1, 3] -11.4% | Potency (3D7) | Potency (7G8) | Potency (AA1029) | Potency (AS120)

C[C@@H](CN(C)C)CN1c2ccccc2Sc2ccccc21
inactive: activity, negative = inhibition [1, 4] 1.53% | activity, negative = inhibition [1, 5] 7.77% | Potency (3D7) | Potency (AA1029) | Potency (AS120)

C1CCc2nnnn2CC1
inactive: activity, negative = inhibition [1, 2] 11.2% | activity, negative = inhibition [1, 3] 0.626% | Potency (3D7) | Potency (7G8) | Potency (AA1029) | Potency (AS120)

CC(=O)N/N=C/c1ccc([N+](=O)[O-])o1
active: Potency ([1]; parasite line A) 1.12 µM | Potency ([1]; parasite line B) 12.6 µM | Potency (7G8) 7.94 µM | Potency (AS120) 7.08 µM
inactive: Potency (3D7)

CCN(CC)CCOC(=O)C(c1ccccc1)C1CCCCC1 (configuration not stated)
inactive: activity, negative = inhibition [1, 2] 0.689% | activity, negative = inhibition [1, 3] -1.84% | Potency (3D7) | Potency (AS120)

CC(O)C(=O)O (configuration not stated)
inactive: activity, negative = inhibition [1, 2] 1.12% | activity, negative = inhibition [1, 3] 5.39% | Potency (7G8) | Potency (AA1029) | Potency (AS120)

CCN(CC)CCOc1ccc(C(O)(Cc2ccc(Cl)cc2)c2ccc(C)cc2)cc1 (configuration not stated)
active: Potency (7G8) 5.01 µM | Potency (AA1029) 11.2 µM

CCCCCCCCCCCCCCCCCC(=O)OCC(O)CO (configuration not stated)
inactive: activity, negative = inhibition [1, 2] 5.19% | activity, negative = inhibition [1, 3] 11.8% | Potency (7G8) | Potency (AA1029) | Potency (AS120)

CN(C)C(=S)SC(=S)N(C)C
active: Potency (3D7) 11.2 µM | Potency (7G8) 6.31 µM | Potency (AS120) 12.6 µM

COc1cccc(CCc2ccccc2OCC(CN(C)C)OC(=O)CCC(=O)O)c1 (configuration not stated)
active: Potency ([1]; parasite line B) 6.31 µM | Potency (3D7) 10 µM | Potency (7G8) 0.631 µM | Potency (AA1029) 3.98 µM | Potency (AS120) 4.47 µM

O=C1[C@H]2CCCC[C@H]2C(=O)N1CCCCN1CCN(c2nsc3ccccc23)CC1
inactive: activity, negative = inhibition [1, 2] -3.99% | activity, negative = inhibition [1, 3] 7.58% | Potency (AA1029) | Potency (AS120)

CCCCCCCCCCCCCCNCCO
active: Potency ([1]; parasite line A) 10 µM | Potency (7G8) 10 µM | Potency (AS120) 12.6 µM

COc1ccc(C2C(=O)c3ccccc3C2=O)cc1
inactive: activity, negative = inhibition [1, 2] 3.83% | Potency (3D7) | Potency (7G8) | Potency (AA1029) | Potency (AS120)

C[C@@H]1CN(CCCn2c3ccccc3c3ccccc32)C[C@H](C)N1
active: Potency ([1]; parasite line A) 10 µM | Potency (7G8) 4.47 µM | Potency (AA1029) 4.47 µM | Potency (AS120) 12.6 µM

C=C(CC)C(=O)c1ccc(OCC(=O)O)c(Cl)c1Cl
active: Potency ([1]; parasite line A) 12.6 µM | Potency (7G8) 14.1 µM | Potency (AS120) 12.6 µM

C[C@@H]1C(=O)NC2=Nc3cccc(Cl)c3CN21
inactive: activity, negative = inhibition [1, 3] -2.54% | Potency (3D7) | Potency (7G8) | Potency (AA1029) | Potency (AS120)

CN(C)CC/C=C1\c2ccccc2Sc2ccc(Cl)cc21
active: Potency ([1]; parasite line B) 8.91 µM | Potency (7G8) 12.6 µM | Potency (AS120) 11.2 µM
inactive: Potency (3D7)

O=C(Nc1ccc(Oc2ccc(Cl)cc2)c(Cl)c1)c1cc(I)cc(I)c1O
inactive: Potency (3D7) | Potency (AA1029)

CCCOC(C(=O)OC1CCN(C)CC1)(c1ccccc1)c1ccccc1
inactive: activity, negative = inhibition [1, 2] -18.3%
active: Potency (7G8) 11.2 µM

CO/N=C1\CN(c2nc3c(cc2F)c(=O)c(C(=O)O)cn3C2CC2)CC1CN (configuration not stated)
active: Potency (3D7) 10 µM | Potency (7G8) 7.94 µM | Potency (AA1029) 7.94 µM

CCOC(=O)/C=C(C)/C=C/C=C(C)/C=C/c1c(C)cc(OC)c(C)c1C
active: Potency (7G8) 12.6 µM

O=C1OCCN1/N=C/c1ccc([N+](=O)[O-])o1
active: Potency (7G8) 10 µM | Potency (AA1029) 10 µM

NC(CS)C(=O)O (configuration not stated)
active: Potency (7G8) 1.78 µM | Potency (AA1029) 15.8 µM

Cc1ccc(O)c2ncccc12
inactive: activity, negative = inhibition [1, 3] -28.2% | Potency (7G8) | Potency (AA1029)

CC(=O)OCC(=O)[C@@]1(OC(C)=O)[C@@H](C)C[C@H]2[C@@H]3C[C@H](F)C4=CC(=O)C=C[C@]4(C)[C@@]3(F)[C@@H](O)C[C@@]21C
active: Potency (7G8) 8.91 µM
inactive: activity, negative = inhibition [1, 2] -18.2% | Potency (3D7) | Potency (AA1029) | Potency (AS120)

O=C(CCCN1CCC(O)(c2ccc(Br)cc2)CC1)c1ccc(F)cc1
active: Potency (3D7) 5.62 µM | Potency (7G8) 2.82 µM

CNCCC=C1c2ccccc2CCc2ccccc21
inactive: activity, negative = inhibition [1, 2] -6.28% | Potency (3D7)
active: Potency (7G8) 11.2 µM | Potency (AA1029) 4.47 µM

CCN(CC)CCNC(=O)COc1ccc(Cl)cc1
inactive: Potency (3D7)
active: Potency (AS120) 12.6 µM

CCOc1ccc(Cc2nccc3cc(OCC)c(OCC)cc23)cc1OCC
inactive: activity, negative = inhibition [1, 5] -21.6% | Potency (7G8) | Potency (AA1029) | Potency (AS120)

Cc1cccc(C)c1NC(=O)CN1CCN(CCCC(c2ccc(F)cc2)c2ccc(F)cc2)CC1
inactive: activity, negative = inhibition [1, 4] -9.2% | activity, negative = inhibition [1, 5] -3.17%
active: Potency (7G8) 4.47 µM | Potency (AS120) 3.98 µM

CCN(CC)C(=O)/C(C#N)=C/c1cc(O)c(O)c([N+](=O)[O-])c1
active: Potency (7G8) 14.1 µM
inactive: activity, negative = inhibition [1, 2] -3.14% | activity, negative = inhibition [1, 3] -7.95% | Potency (AA1029) | Potency (AS120)

Oc1ccc(O)cc1
active: Potency (3D7) 8.91 µM
inactive: Potency (AA1029)

Oc1ccc(Cl)c2cccnc12
inactive: activity, negative = inhibition [1, 2] -27% | Potency (AA1029) | Potency (AS120)

CN1CCC[C@@H]1c1cccnc1
inactive: activity, negative = inhibition [1, 2] 3.02% | Potency (3D7) | Potency (7G8) | Potency (AA1029) | Potency (AS120)

CC(C)NC[C@@H](O)COc1cccc2ccccc12
inactive: activity, negative = inhibition [1, 2] 4.7% | Potency (3D7)
active: Potency (7G8) 5.62 µM | Potency (AA1029) 11.2 µM | Potency (AS120) 8.91 µM

CCCCCCCCCCOCC(O)CN (configuration not stated)
inactive: activity, negative = inhibition [1, 2] -16.8% | Potency (3D7)
active: Potency (7G8) 12.6 µM

CC(C)COC(=O)c1ccc(N)cc1
inactive: activity, negative = inhibition [1, 3] -17.5% | Potency (3D7) | Potency (7G8) | Potency (AA1029) | Potency (AS120)

c1ccc(-c2ccc(C(c3ccccc3)n3ccnc3)cc2)cc1 (configuration not stated)
active: Potency ([1]; parasite line B) 11.2 µM | Potency (7G8) 2 µM | Potency (AS120) 3.98 µM

CCCCc1nc(Cl)c(CO)n1Cc1ccc(-c2ccccc2-c2nn[nH]n2)cc1
active: Potency ([1]; parasite line B) 12.6 µM | Potency (3D7) 5.62 µM | Potency (7G8) 6.31 µM | Potency (AA1029) 10 µM | Potency (AS120) 8.91 µM

CCCCC(CC)CN=C(N)NC(N)=NCCCCCCN=C(N)NC(N)=NCC(CC)CCCC (configuration not stated)
active: Potency ([1]; parasite line A) 1 µM | Potency (3D7) 1.58 µM | Potency (7G8) 0.316 µM | Potency (AA1029) 1.41 µM | Potency (AS120) 0.891 µM
